A selection: hits, their analogues and other compounds. The true share with any hit is near 2.8%.
PP1 counter: PP1-alpha (human) inhibition in PP5 counter-screen | purified PP1alpha, OMFP fluorescence | inhibition, % at 6.7 µM | hit rate 0.9% among 320,000;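 active means inhibition above the mean inhibition of all tested compounds plus 3 SD, computed separately for each screening campaign, cut at about 15% in these data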
Target sequence (P62136 whole entry, looked up): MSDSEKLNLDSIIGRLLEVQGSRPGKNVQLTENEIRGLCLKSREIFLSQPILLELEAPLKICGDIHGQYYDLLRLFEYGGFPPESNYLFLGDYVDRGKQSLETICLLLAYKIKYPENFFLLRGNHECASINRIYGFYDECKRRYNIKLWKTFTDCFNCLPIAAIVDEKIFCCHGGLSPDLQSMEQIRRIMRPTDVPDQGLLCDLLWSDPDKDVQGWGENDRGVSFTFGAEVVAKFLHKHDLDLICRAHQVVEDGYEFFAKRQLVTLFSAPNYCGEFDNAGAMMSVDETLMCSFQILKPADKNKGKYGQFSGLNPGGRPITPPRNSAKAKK
Rev-erbA mod: modulators of human Rev-erb alpha DNA binding; P20393; Rev-erbα–FITC-DNA binding, fluorescence polarization, 90 min; activity, % at 10 µM; hit rate 0.79% among 370,000; AID 1259318;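 active means activity above about 14%, limit read from the data; passing the limit was not always enough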;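 further: 0% = DMSO wells with 35 nM protein and 100% = DMSO wells with 750 nM protein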
PP5 inh: blocks human protein phosphatase 5 activity; inhibition, % at 6.7 µM; purified PP5c, OMFP substrate fluorescence; AID 1987; hit rate 0.18% among 320,000;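 active means inhibition above the campaign's mean inhibition across all tested compounds plus 3 SD, cut at about 9.5% in these data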;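 further: 0% = DMSO only and 100% = 100 µM cantharidin control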
JMJD2C inh: blocks human GASC-1 demethylase activity; GST-JMJD2C(1-420) H3K9me3 demethylation, DELFIA europium; inhibition, % at 2.35 µM; hit rate 0.069% among 330,000;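 active means more than half of a compound's replicate wells show inhibition beyond 50%, single wells judged on their own value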;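 further: signal counts dimethyl H3K9 product captured on neutravidin plate; 0% = median of DMSO wells and 100% = 0.3 times that DMSO median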
KLK7 zymogen act: proKLK7 (human) activation, primary screen. hit rate 0.9% among 370,000. P49862. activation, % at 7 µM. purified proKLK7, EDANS-DABCYL substrate fluorescence; 100% is mature enzyme control, 0% vehicle;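 active means activation above the mean of all tested compounds plus 3 SD, computed per campaign excluding outliers beyond control limits, cut at about 13% in these data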
Target sequence (P49862 whole entry, looked up): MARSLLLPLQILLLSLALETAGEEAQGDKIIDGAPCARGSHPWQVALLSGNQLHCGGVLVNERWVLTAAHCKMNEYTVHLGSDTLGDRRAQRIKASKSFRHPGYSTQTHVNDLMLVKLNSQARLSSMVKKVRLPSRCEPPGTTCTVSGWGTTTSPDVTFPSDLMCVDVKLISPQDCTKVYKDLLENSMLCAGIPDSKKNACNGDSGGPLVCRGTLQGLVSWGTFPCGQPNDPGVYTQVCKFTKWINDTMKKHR
PG9 Ab binder: binds the HIV-1 gp120 antibody PG9; TR-FRET gp120-PG9 antibody binding; hit rate 0.43% among 360,000; inhibition, % at 6.7 µM; AID 624416; in the data active means inhibition above about 8.5%
PP5 conf: confirmation of human PP5 phosphatase inhibitors; hit rate 22% among 460; Purified PP5, fluorogenic phosphatase substrate, fluorescence; AID 2331; shares compounds with PP5 inh; inhibition, % at 6.7 µM; in the data active means inhibition above about 9.5%
PP1 inh counter: inhibits human PP1 phosphatase in PP5 counter-screen | shares compounds with PP5 inh | PP1 enzyme, fluorescent phosphatase substrate | inhibition, % at 6.7 µM | hit rate 4% among 460 | AID 2355; in the data active means inhibition above about 16%
Numbers without * were called inactive.

`Cc1ccc2nc3c(cc2c1)CC1(C(=O)N(C)C(=O)N(C)C1=O)C1COCCN31` (stereo unspecified) gave PP1 counter 6, Rev-erbA mod 0, PP5 inh 2, JMJD2C inh 14, KLK7 zymogen act 2 and PG9 Ab binder -2.
CC(C)C[C@@H](CN)CC(=O)O was read as Rev-erbA mod 0.
For CCN1CCN(c2ccc([N+](=O)[O-])cc2C=C2C(=O)NC(=O)NC2=O)CC1 the results were PP1 counter -4, Rev-erbA mod -1, PP5 inh -1, JMJD2C inh 57*, KLK7 zymogen act 0 and PG9 Ab binder -2.
`CC(C)CNC(=O)c1c(N)n(Cc2ccc3c(c2)OCO3)c2nc3ccccc3nc12` gave PP1 counter 7, Rev-erbA mod 6, PP5 inh 12*, JMJD2C inh 5, KLK7 zymogen act -3, PG9 Ab binder 0, PP5 conf 21* and PP1 inh counter 3.
Screening CN1C2C[C@H](OC(=O)[C@H](CO)c3ccccc3)CC1[C@@H](O)C2 (stereo partly specified) returned Rev-erbA mod 2.
COCCNC(=O)c1c(N)n(CCC(C)C)c2nc3ccccc3nc12 was read as PP1 counter 6, Rev-erbA mod 0, PP5 inh 11*, JMJD2C inh 5, KLK7 zymogen act -48, PG9 Ab binder 0, PP5 conf 23* and PP1 inh counter 3.
CCOC(=O)c1ccccc1N was read as Rev-erbA mod 0, KLK7 zymogen act -1 and PG9 Ab binder 2.
COc1ccc(Cn2c(N)c(C(=O)NCc3ccco3)c3nc4ccccc4nc32)cc1OC was read as PP1 counter 7, Rev-erbA mod -4, PP5 inh 12*, JMJD2C inh 4, KLK7 zymogen act -18, PG9 Ab binder 2, PP5 conf 44* and PP1 inh counter 10.
Screening CC(C)=CC1C(C(=O)OC(C#N)c2cccc(Oc3ccccc3)c2)C1(C)C (stereo unspecified) returned Rev-erbA mod 2.
Screening COc1cccc(-c2sc3ccccc3c2-c2ccc(OCCN3CCOCC3)cc2)c1 returned Rev-erbA mod -1, JMJD2C inh -7, KLK7 zymogen act -3 and PG9 Ab binder -3.
For CC(C)OCCCNC(=O)c1c(N)n(Cc2cccs2)c2nc3ccccc3nc12 the results were PP1 counter 2, Rev-erbA mod 6, PP5 inh 12*, JMJD2C inh 2, KLK7 zymogen act -57, PG9 Ab binder 1, PP5 conf 15* and PP1 inh counter 9.
`CCC(C)/C=C(C)/C=C/C1=CC2=C(Cl)C(=O)C(C)(OC(C)=O)C(=O)C2=CO1` (stereo unspecified) gave PP1 counter 1, PP5 inh 12*, PP5 conf 7 and PP1 inh counter 6.
Screening CCC(C)[C@H]1O[C@]2(C=C[C@@H]1C)C[C@@H]1C[C@@H](C/C=C(\C)[C@@H](O[C@@H]3C[C@H](OC)[C@H](O[C@H]4C[C@H](OC)[C@@H](O)[C@H](C)O4)[C@H](C)O3)[C@@H](C)/C=C/C=C3\CO[C@@H]4[C@H](O)C(C)=C[C@@H](C(=O)O1)[C@]34O)O2 (stereo partly specified) returned Rev-erbA mod -4.
CCCCCCC(C)(C)c1ccc([C@@H]2C[C@H](O)CC[C@H]2CCCO)c(O)c1 was read as PP1 counter 0, Rev-erbA mod 14, PP5 inh 10*, JMJD2C inh -21, KLK7 zymogen act 0, PG9 Ab binder 1, PP5 conf 4 and PP1 inh counter 4.
Screening CCOC(=O)N1CCC(NC(=O)CCc2nc(C3=CCN(C)CC3)no2)CC1 returned PP1 counter -2, Rev-erbA mod 2, PP5 inh 0, JMJD2C inh 53*, KLK7 zymogen act -1 and PG9 Ab binder -2.
For N#CCC[C@@H]1CC[C@]2(CCCN(Cc3ccccn3)C2)O1 the results were Rev-erbA mod 5 and KLK7 zymogen act 0.
O=C1C(=O)c2ccccc2-c2ccccc21 was read as PP1 counter 40*, Rev-erbA mod -6, PP5 inh 4, JMJD2C inh -21, KLK7 zymogen act 0 and PG9 Ab binder -2.
For COC(=O)C1=C(c2ccc(OC(F)(F)F)cc2)C[C@@H]2CC[C@H]1N2C(=O)NCCOc1ccccc1Cl the results were PP1 counter 9, Rev-erbA mod 4, PP5 inh 11*, JMJD2C inh -3, KLK7 zymogen act 0, PG9 Ab binder -1, PP5 conf 6 and PP1 inh counter 4.
`COC(=O)C1=C(c2ccc(F)cc2OCc2ccccc2)C[C@@H]2CC[C@H]1N2C(=O)NC1Cc2ccccc2C1` gave PP1 counter 17*, Rev-erbA mod 10, PP5 inh 0, KLK7 zymogen act 0 and PG9 Ab binder 0.
Cc1cc(N2CCNC[C@H]2C)ccc1N1CC[C@H](O)C1 was read as Rev-erbA mod -5, KLK7 zymogen act 1 and PG9 Ab binder 1.
Screening CC[C@H]1C2CC3[C@@H]4N(C)c5ccccc5[C@]45C[C@@H](C2C5O)N3[C@@H]1O (stereo partly specified) returned Rev-erbA mod 0.
COC(=O)C1=C(c2ccc(OC(F)(F)F)cc2)C[C@@H]2CC[C@H]1N2C(=O)NCCOc1ccccc1 was read as PP1 counter 3, Rev-erbA mod -7, PP5 inh 8, JMJD2C inh 0, KLK7 zymogen act 0 and PG9 Ab binder 0.
Screening CN1/C(=C\C=C\C2=[N+](C)c3ccc4ccccc4c3C2(C)C)C(C)(C)c2ccccc21 returned PP1 counter 36*, PP5 inh 12* and JMJD2C inh 12.
For COc1cc(Br)cc(CN2CCN(C)CC2)c1O the results were PP1 counter 2, Rev-erbA mod 2, PP5 inh -2 and JMJD2C inh 59*.
`Cc1cccc(N2C(=O)NC(=O)/C(=C/c3ccc([N+](=O)[O-])o3)C2=O)c1` gave PP1 counter 2, PP5 inh -1 and JMJD2C inh 55*.
For Clc1ccc(CO/N=C(\Cn2ccnc2)c2ccc(Cl)cc2Cl)c(Cl)c1 the results were PP1 counter 33*, Rev-erbA mod 14, PP5 inh 4 and JMJD2C inh -2.

Screens deposited in PubChem by several laboratories.
